Measurements reported in PubChem BioAssay (EPA / NIEHS).
Records with an inconclusive call do not appear. Calls of active or inactive are those of the source. The calls were made as follows, unless noted: active = hit-call score of the fitted dose curve at least 0.9, where 1 is the maximum; inactive = score below 0.9.

Columns and labels:
[1] = biological target: Peroxisome proliferator-activated receptor gamma (Homo sapiens) (UniProt P37231); assay: OT_PPARg_PPARgSRC1_0480: Odyssey Thera (OT) 8-hour Protein-Complementation Assay for Peroxisome Proliferator-activated Receptor Gamma / SRC-1 Co-activator (AID 2283387; active = hit-call score of the fitted dose curve at least 0.9, where 1 is the maximum;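 also: nuclear to cytoplasmic split Venus YFP fluorescence ratio reporting PPARg SRC-1 interaction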)
Method in brief: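 HEK293T transiently transfected with PPARg and SRC-1 fused to Venus YFP fragments, compounds 8 h at 37C. Fixed, Draq5-stained cells imaged; nuclear/cytoplasmic 488 nm fluorescence ratio over at least 350 cells per image; gain fitted versus DMSO.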

[2] = biological target: Peroxisome proliferator-activated receptor gamma (Homo sapiens) (UniProt P37231); assay: OT_PPARg_PPARgSRC1_1440: Odyssey Thera (OT) 24-hour Protein-Complementation Assay for Peroxisome Proliferator-activated Receptor Gamma/ SRC-1 Co-activator (AID 2283388; active = hit-call score of the fitted dose curve at least 0.9, where 1 is the maximum)
Method in brief: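 Readout: nuclear-to-cytoplasmic 488 nm fluorescence ratio, ≥350 cells per image, 8 images per well, after 24 h compound exposure of HEK293T expressing PPARg/SRC-1 split-YFP fusions. Activity fitted in positive direction against DMSO.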

[3] = CEETOX_H295R_11DCORT: CeeTox H295R High-throughput Steroidogenesis Assay for 11-Deoxycortisol (11DCORT) (AID 2283432); conditions: actives raise or lower the signal;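 as to AC50: 11-deoxycortisol secreted into the medium measured by LC-MS/MS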
Method in brief: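 H295R cells prestimulated 48 h with 10 uM forskolin, then exposed 48 h to chemical in 0.1% DMSO. 11-Deoxycortisol in medium quantified by HPLC-MS/MS after MTBE extraction; bidirectional fit versus DMSO. MTT viability read in same wells.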

[4] = CEETOX_H295R_OHPREG: CeeTox H295R High-throughput Steroidogenesis Assay for OH-Pregnenolone (OHPREG) (AID 2283434); conditions: actives raise or lower the signal
Method in brief: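 H295R cells pre-stimulated 48 h with 10 uM forskolin, then exposed 48 h to chemical in 0.1% DMSO. 17alpha-hydroxypregnenolone in medium quantified by MTBE extraction and HPLC-MS/MS; bidirectional fit versus DMSO, viability checked by MTT.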

[5] = CEETOX_H295R_OHPROG: CeeTox H295R High-throughput Steroidogenesis Assay for OH-Progesterone (OHPROG) (AID 2283435); conditions: actives raise or lower the signal;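 as to AC50: human adrenal H295R cells primed 48 h with 10 µM forskolin; 17alpha-hydroxyprogesterone secreted into medium measured by HPLC-MS/MS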
Method in brief: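 H295R, 10 uM forskolin prestim 48 h; cmpd in 0.1% DMSO 48 h; medium MTBE-extracted, HPLC-MS/MS for OH-progesterone; 7-pt std curve; bidirectional fit vs DMSO; MTT viability, chemicals diluted until viability >/=70%.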

[6] = CEETOX_H295R_ANDR: CeeTox H295R High-throughput Steroidogenesis Assay for Androstenedione (ANDR) (AID 2283436); conditions: actives raise or lower the signal
Method in brief: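 H295R cells, following OECD 456 with minor changes, exposed to chemicals for 48 h. Androstenedione in the medium was quantified by HPLC-MS/MS after MTBE extraction. Fitting was bidirectional versus DMSO; chemicals were diluted until MTT viability was ≥70%.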

[7] = CEETOX_H295R_CORTIC: CeeTox H295R High-throughput Steroidogenesis Assay for Corticosterone (CORTIC) (AID 2283437); conditions: actives raise or lower the signal;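 also: corticosterone secreted into medium quantified by mass spectrometry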
Method in brief: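 H295R adrenal cells prestimulated 48 hours with 10 uM forskolin, then exposed 48 hours to chemical in 0.1% DMSO. Corticosterone in medium measured by HPLC-MS/MS after MTBE extraction; MTT viability in the same wells; bidirectional fit versus DMSO.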

[8] = CEETOX_H295R_CORTISOL: CeeTox H295R High-throughput Steroidogenesis Assay for Cortisol (AID 2283438); conditions: actives raise or lower the signal;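 also: cortisol secreted into medium quantified by LC-MS/MS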
Method in brief: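 Forskolin 10 uM 48 h prestim → test cmpd in DMSO (0.1% final) 48 h → medium MTBE-extracted → LC-MS/MS cortisol vs 7-pt std curve. Gain/loss of signal fitted vs DMSO. MTT viability in same wells.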

[9] = CEETOX_H295R_DOC: CeeTox H295R High-throughput Steroidogenesis Assay for DOC (AID 2283439); conditions: actives raise or lower the signal
Method in brief: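 Readout: 11-deoxycorticosterone in culture medium by reverse-phase C18 HPLC with ESI+ tandem MS after MTBE extraction. Cells: H295R, forskolin-primed (10 uM, 48 h), chemical-treated 48 h; DMSO 0.1% final. Activity fitted bidirectionally versus DMSO.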

[10] = CEETOX_H295R_ESTRADIOL: CeeTox H295R High-throughput Steroidogenesis Assay for Estradiol (AID 2283440); conditions: actives raise or lower the signal;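 also: estradiol secreted into medium quantified by LC-MS/MS after dansyl derivatisation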
Method in brief: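 H295R, 48 h forskolin (10 uM) prestim → 48 h compound, 0.1% DMSO final. Estradiol in medium: MTBE extraction, dansyl chloride derivatization, LC-MS/MS. Fit bidirectional vs DMSO baseline; MTT viability in same wells.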

Measured: AC50

Sequence of Peroxisome proliferator-activated receptor gamma (Homo sapiens) (P37231 whole entry, looked up, the tested form may be a part): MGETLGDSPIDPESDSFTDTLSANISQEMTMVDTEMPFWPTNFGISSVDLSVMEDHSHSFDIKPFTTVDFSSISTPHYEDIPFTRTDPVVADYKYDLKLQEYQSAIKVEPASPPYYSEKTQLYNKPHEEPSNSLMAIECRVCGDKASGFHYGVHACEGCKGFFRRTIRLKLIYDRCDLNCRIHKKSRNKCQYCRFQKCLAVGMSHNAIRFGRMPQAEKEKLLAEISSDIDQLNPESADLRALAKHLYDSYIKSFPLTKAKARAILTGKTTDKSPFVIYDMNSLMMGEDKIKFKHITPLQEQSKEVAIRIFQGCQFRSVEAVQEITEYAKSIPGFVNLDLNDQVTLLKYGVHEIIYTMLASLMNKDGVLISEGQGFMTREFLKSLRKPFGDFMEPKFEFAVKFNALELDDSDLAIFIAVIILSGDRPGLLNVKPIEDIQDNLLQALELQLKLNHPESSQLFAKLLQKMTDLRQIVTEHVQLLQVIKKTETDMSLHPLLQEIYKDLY

CCOC(=O)c1ccc(C)cc1
inactive: [1] | [2]

CCOC(=O)C1=NN(c2ccc(Cl)cc2Cl)C(C)(C(=O)OCC)C1 (configuration not stated)
inactive: [3] | [4] | [5] | [6] | [7] | [8] | [9] | [10]

N#Cc1ccc(C(c2ccc(C#N)cc2)n2cncn2)cc1
inactive: [1] | [2]

CCCCCCCCCCCC(=O)N(C)CC(=O)O
inactive: [1] | [2]

COc1cc(O)c(C(=O)c2ccccc2)cc1S(=O)(=O)O
inactive: [1] | [2]

CC12CCC(CC1)C(C)(C)O2
inactive: [1] | [2]

CCC(C)(O)CCCC(C)C (configuration not stated)
inactive: [2]

CN(C)c1ccc2nc3ccc(=[N+](C)C)cc-3sc2c1
inactive: [2] | [3] | [4] | [5] | [7] | [8] | [10]
active: [1] 31.1 µM | [9] 0.598 µM

CC(=O)c1ccccc1O
inactive: [2]

O=C(O)c1ccc2c(c1)C(=O)OC2=O
inactive: [1] | [2]

CCCCCCCOC(=O)c1ccc(O)cc1
inactive: [1] | [2]

CCCCCCCO
inactive: [1] | [2]

CC(C)(C)NC(=O)[C@H]1CC[C@H]2[C@@H]3CC[C@H]4NC(=O)C=C[C@]4(C)[C@H]3CC[C@]12C
inactive: [1] | [2] | [5] | [7]
active: [3] 34.4 µM | [8] 36.3 µM | [9] 13.5 µM

CO[Si](C)(C)OC
inactive: [1] | [2]

O=C(O)CC(C(=O)O)S(=O)(=O)O (configuration not stated)
inactive: [1] | [2]

CC(C)(c1ccccc1)c1ccc(Nc2ccc(C(C)(C)c3ccccc3)cc2)cc1
inactive: [1] | [2] | [7]
active: [3] 2.72 µM | [4] 1.54 µM | [5] 0.359 µM | [8] 9.95 µM | [9] 0.82 µM

CCN1CN(CC)CN(CC)C1
inactive: [1] | [2] | [3] | [4] | [5] | [7] | [8] | [9] | [10]

O=C(OCc1ccccc1)c1ccc(O)cc1
active: [3] 36.8 µM | [4] 30.5 µM | [5] 13.5 µM | [8] 36.9 µM | [9] 42.7 µM | [10] 50 µM
inactive: [1] | [2] | [7]
